# Test results reported in PMC7862700, “An all-to-all approach to the identification of sequence-specific readers for epigenetic DNA modifications on cytosine”.
# Key:
# Assay in all cases: DAPPL (digital affinity profiling via proximity ligation, sequencing); 10 mM Tris-HCl pH 7.5, 50 mM NaCl, 1 mM DTT, 4% glycerol, room temperature, 30 min; GST-TFs on glutathione beads, 16-mer random dsDNA library, 0.1% formaldehyde crosslink after washing; high values mean tight binding
# [1] = molecular target: T1, FLI1 (Homo sapiens, UniProt Q01543 1-452); conditions: protein: recombinant; tags: N-terminal GST; dsDNA, one strand shown
# T1 sequence: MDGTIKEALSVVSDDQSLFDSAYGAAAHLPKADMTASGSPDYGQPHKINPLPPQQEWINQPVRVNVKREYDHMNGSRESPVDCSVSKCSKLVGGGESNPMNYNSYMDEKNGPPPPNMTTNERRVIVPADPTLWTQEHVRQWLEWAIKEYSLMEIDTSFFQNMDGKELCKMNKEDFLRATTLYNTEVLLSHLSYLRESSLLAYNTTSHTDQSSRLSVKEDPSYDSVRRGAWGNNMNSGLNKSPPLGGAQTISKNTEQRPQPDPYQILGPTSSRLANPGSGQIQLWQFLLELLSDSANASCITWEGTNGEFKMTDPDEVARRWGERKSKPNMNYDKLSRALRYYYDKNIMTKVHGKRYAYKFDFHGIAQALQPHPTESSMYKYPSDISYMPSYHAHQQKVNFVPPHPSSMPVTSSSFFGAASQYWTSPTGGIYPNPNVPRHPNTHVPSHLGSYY
# In short: (§1)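 GST fusions of human transcription factors were expressed in yeast and captured with glutathione beads. Once given DNA barcodes and pooled alongside a tag-only sample, they were incubated for 30 min at room temperature with 200 nmole of a random double-stranded 16-mer DNA library in Tris/NaCl/DTT/glycerol buffer, then washed, crosslinked (0.1% formaldehyde), proximity-ligated, PCR-amplified and sequenced on an Illumina NextSeq500. The binding signal of each hexamer is its read frequency for a factor divided by its frequency for the tag-only sample.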
# [2] = molecular target: T2, ELK1 (Homo sapiens, UniProt P19419 1-428); conditions: protein: recombinant; tags: N-terminal GST; dsDNA, one strand shown
# T2 sequence: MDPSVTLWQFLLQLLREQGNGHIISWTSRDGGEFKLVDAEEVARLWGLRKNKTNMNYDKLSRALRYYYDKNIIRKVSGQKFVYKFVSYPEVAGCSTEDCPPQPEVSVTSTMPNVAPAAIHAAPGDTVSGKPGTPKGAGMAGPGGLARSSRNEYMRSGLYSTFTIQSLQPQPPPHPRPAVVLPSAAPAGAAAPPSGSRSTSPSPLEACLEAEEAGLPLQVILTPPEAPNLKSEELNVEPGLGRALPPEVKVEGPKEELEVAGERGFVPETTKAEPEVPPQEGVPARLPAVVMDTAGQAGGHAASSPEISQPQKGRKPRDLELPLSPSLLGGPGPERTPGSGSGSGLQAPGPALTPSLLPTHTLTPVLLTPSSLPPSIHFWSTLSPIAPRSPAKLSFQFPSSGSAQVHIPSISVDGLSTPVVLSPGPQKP
# In short: as §1
# [3] = molecular target: T3, GABPA (Homo sapiens, UniProt Q06546 1-454); conditions: protein: recombinant; tags: N-terminal GST; dsDNA, one strand shown
# T3 sequence: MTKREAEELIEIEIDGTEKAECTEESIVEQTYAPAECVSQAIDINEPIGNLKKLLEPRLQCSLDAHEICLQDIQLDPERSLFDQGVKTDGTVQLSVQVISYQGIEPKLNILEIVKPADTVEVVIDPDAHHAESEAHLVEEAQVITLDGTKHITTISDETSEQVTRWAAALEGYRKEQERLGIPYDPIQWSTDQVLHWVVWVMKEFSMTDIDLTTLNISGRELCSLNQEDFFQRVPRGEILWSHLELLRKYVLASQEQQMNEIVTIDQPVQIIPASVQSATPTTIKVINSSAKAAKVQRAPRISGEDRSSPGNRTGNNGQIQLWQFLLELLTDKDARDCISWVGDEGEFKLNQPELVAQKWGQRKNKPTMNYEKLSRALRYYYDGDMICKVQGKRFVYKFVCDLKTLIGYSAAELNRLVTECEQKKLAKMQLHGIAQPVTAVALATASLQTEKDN
# In short: as §1
# [4] = molecular target: T4, ERG (Homo sapiens, UniProt P11308 1-479); conditions: protein: recombinant; tags: N-terminal GST; dsDNA, one strand shown
# T4 sequence: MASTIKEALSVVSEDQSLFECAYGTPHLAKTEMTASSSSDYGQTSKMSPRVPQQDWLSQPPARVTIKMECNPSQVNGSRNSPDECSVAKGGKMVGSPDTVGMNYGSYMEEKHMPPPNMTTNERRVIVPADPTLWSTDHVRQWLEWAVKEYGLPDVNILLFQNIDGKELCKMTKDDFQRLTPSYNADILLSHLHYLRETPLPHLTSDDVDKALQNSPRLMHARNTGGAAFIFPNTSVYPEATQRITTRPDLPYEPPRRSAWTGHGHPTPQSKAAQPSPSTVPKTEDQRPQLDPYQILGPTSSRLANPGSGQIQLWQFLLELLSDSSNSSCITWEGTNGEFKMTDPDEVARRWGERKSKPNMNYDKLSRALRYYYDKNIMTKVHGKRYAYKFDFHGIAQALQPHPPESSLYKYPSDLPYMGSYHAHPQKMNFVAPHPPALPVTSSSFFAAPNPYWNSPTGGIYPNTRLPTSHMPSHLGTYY
# In short: as §1
# [5] = molecular target: ELF1 (Homo sapiens, UniProt P32519 1-619); conditions: protein: recombinant; tags: N-terminal GST; dsDNA, one strand shown
# In short: as §1
# [6] = molecular target: T5, EHF (Homo sapiens, UniProt Q9NZC4 1-300); conditions: protein: recombinant; tags: N-terminal GST; dsDNA, one strand shown
# T5 sequence: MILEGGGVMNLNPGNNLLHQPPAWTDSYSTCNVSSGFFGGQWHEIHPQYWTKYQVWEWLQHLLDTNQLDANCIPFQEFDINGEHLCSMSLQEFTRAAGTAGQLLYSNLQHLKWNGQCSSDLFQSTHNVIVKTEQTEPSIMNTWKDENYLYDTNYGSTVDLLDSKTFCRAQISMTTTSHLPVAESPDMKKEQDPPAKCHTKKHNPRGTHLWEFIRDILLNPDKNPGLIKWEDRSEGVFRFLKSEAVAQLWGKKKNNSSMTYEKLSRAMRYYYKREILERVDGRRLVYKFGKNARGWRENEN
# In short: as §1
# [7] = molecular target: SPI1 (Homo sapiens, UniProt P17947 1-270); conditions: protein: recombinant; tags: N-terminal GST; dsDNA, one strand shown
# In short: as §1
# [8] = molecular target: SPIB (Homo sapiens, UniProt Q01892 1-262); conditions: protein: recombinant; tags: N-terminal GST; dsDNA, one strand shown
# In short: as §1
# [9] = molecular target: T6, ELK3 (Homo sapiens, UniProt P41970 1-407); conditions: protein: recombinant; tags: N-terminal GST; dsDNA, one strand shown
# T6 sequence: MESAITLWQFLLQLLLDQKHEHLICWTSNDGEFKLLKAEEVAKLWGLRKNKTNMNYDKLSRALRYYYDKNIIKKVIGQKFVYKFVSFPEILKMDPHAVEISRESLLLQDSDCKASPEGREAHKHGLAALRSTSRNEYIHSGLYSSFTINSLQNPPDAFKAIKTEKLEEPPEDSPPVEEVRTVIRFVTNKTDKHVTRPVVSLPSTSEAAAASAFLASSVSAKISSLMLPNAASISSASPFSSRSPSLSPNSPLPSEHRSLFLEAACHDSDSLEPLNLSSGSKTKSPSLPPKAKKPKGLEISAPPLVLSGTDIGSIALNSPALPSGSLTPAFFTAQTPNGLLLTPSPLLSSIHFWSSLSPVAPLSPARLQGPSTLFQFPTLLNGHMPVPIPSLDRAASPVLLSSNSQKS
# In short: as §1
# [10] = molecular target: T7, FEV (Homo sapiens, UniProt Q99581 1-238); conditions: protein: recombinant; tags: N-terminal GST; dsDNA, one strand shown
# T7 sequence: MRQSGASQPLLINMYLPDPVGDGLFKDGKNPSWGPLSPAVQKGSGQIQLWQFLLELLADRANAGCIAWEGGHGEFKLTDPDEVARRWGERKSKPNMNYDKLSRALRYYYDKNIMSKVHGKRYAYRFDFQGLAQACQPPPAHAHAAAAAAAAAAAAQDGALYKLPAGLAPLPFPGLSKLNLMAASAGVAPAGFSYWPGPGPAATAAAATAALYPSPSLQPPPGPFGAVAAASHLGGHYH
# In short: as §1
# [11] = molecular target: ETV5 (Homo sapiens, UniProt P41161 1-510); conditions: protein: recombinant; tags: N-terminal GST; dsDNA, one strand shown
# In short: as §1
# [12] = molecular target: HSF1 (Homo sapiens, UniProt Q00613 1-529); conditions: protein: recombinant; tags: N-terminal GST; chain copies: 3; dsDNA, one strand shown
# In short: as §1
# [13] = molecular target: T8, SPIC (Homo sapiens, UniProt Q8N5J4 1-248); conditions: protein: recombinant; tags: N-terminal GST; dsDNA, one strand shown
# T8 sequence: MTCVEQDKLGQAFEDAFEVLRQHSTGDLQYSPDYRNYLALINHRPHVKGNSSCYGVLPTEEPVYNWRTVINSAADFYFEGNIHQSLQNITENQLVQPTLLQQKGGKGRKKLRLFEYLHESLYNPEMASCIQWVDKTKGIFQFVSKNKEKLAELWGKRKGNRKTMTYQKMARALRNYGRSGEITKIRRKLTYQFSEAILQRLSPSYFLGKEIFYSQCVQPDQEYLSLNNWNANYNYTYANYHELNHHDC
# In short: as §1
# [14] = molecular target: ELF4 (Homo sapiens, UniProt Q99607 1-663); conditions: protein: recombinant; tags: N-terminal GST; dsDNA, one strand shown
# In short: as §1
# [15] = molecular target: T9, ELK4 (Homo sapiens, UniProt P28324-2 1-405); conditions: protein: recombinant; tags: N-terminal GST; dsDNA, one strand shown
# T9 sequence: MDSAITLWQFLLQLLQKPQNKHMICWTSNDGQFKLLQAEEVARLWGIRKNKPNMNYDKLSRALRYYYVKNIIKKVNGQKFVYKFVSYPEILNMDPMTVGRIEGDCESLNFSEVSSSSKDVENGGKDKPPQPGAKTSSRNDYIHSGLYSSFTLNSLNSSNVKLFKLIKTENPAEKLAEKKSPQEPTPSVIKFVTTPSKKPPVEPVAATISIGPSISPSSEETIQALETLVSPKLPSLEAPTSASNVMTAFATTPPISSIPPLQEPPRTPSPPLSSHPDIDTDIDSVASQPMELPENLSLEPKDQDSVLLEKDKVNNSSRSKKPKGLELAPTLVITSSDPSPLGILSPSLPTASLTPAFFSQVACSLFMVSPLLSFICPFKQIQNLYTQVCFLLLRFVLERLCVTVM
# In short: as §1
# [16] = molecular target: T10, ETV2 (Homo sapiens, UniProt O00321 1-342); conditions: protein: recombinant; tags: N-terminal GST; dsDNA, one strand shown
# T10 sequence: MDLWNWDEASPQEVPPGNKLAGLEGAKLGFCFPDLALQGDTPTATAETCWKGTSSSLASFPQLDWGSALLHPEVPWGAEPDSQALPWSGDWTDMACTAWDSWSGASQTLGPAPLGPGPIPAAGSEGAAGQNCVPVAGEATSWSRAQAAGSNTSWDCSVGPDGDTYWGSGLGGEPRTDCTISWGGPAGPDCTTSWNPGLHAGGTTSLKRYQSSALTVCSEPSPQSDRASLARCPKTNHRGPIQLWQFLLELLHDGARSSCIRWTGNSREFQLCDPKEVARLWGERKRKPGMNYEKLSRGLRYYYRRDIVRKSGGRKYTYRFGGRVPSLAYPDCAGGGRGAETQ
# In short: as §1
# [17] = molecular target: T11, ELF3 (Homo sapiens, UniProt P78545 1-371); conditions: protein: recombinant; tags: N-terminal GST; dsDNA, one strand shown
# T11 sequence: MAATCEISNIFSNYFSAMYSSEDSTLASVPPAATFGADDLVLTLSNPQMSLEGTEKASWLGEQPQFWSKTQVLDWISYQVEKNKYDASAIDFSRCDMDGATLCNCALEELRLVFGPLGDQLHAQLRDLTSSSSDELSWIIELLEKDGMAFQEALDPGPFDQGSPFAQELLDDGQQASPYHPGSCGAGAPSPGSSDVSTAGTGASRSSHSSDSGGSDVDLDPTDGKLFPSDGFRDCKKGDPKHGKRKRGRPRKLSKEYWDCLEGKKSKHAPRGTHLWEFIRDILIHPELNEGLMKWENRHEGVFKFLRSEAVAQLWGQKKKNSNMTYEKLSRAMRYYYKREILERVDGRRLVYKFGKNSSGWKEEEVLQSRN
# In short: as §1
# [18] = molecular target: CRX (Homo sapiens, UniProt O43186 1-299); conditions: protein: recombinant; tags: N-terminal GST; dsDNA, one strand shown
# In short: as §1
# [19] = molecular target: ETV1 (Homo sapiens, UniProt P50549 1-477); conditions: protein: recombinant; tags: N-terminal GST; dsDNA, one strand shown
# In short: as §1
# Chain of ETV5 (P41161 whole entry): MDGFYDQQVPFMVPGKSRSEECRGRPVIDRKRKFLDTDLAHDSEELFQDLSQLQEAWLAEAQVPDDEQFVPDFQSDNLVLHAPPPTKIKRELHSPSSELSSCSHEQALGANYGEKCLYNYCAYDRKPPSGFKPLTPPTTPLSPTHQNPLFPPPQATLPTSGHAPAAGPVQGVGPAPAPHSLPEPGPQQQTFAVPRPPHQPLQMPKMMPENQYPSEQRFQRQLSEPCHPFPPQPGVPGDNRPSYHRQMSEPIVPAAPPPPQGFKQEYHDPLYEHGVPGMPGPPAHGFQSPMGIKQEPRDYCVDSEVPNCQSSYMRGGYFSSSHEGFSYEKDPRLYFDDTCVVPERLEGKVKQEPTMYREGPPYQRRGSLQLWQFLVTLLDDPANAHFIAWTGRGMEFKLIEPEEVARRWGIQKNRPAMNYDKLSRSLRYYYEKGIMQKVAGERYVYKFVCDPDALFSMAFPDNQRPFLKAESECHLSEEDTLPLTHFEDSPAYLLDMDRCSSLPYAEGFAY
# Chain of ETV1 (P50549 whole entry): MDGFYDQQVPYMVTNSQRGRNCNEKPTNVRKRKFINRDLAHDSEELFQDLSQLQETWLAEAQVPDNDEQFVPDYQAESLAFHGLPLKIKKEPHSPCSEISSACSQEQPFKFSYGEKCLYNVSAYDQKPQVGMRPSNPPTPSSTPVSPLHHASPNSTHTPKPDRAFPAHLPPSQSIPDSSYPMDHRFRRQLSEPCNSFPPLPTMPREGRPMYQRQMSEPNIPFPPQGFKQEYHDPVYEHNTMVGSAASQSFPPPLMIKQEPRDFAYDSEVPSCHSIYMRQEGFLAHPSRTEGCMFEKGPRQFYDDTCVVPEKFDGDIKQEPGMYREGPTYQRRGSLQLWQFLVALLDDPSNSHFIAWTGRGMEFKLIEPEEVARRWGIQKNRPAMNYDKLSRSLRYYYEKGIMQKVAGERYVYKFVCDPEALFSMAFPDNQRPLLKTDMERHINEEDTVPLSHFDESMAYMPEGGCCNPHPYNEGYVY
# Chain of HSF1 (Q00613 whole entry): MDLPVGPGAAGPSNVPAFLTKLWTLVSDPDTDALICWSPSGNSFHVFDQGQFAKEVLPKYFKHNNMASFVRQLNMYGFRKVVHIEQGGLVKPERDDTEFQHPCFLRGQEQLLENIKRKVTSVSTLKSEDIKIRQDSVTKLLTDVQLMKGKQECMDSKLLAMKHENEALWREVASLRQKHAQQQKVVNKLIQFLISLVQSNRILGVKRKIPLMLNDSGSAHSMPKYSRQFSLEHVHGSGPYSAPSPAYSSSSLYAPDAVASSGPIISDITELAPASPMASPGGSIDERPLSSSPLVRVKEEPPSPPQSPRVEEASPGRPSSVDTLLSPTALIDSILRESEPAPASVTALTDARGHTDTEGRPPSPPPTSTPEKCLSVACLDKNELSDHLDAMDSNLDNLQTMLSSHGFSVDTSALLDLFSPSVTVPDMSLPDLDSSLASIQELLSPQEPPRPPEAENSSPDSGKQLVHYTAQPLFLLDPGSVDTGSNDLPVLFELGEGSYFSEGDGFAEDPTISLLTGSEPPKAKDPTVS
# Chain of CRX (O43186 whole entry): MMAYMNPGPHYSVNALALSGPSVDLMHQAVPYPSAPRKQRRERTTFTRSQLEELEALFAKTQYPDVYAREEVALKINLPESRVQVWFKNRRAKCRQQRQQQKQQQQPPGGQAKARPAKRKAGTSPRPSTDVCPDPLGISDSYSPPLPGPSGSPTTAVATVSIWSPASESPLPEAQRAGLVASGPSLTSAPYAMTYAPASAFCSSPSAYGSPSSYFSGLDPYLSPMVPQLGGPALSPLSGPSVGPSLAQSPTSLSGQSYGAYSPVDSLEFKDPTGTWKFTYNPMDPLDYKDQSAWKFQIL
# Chain of ELF1 (P32519 whole entry): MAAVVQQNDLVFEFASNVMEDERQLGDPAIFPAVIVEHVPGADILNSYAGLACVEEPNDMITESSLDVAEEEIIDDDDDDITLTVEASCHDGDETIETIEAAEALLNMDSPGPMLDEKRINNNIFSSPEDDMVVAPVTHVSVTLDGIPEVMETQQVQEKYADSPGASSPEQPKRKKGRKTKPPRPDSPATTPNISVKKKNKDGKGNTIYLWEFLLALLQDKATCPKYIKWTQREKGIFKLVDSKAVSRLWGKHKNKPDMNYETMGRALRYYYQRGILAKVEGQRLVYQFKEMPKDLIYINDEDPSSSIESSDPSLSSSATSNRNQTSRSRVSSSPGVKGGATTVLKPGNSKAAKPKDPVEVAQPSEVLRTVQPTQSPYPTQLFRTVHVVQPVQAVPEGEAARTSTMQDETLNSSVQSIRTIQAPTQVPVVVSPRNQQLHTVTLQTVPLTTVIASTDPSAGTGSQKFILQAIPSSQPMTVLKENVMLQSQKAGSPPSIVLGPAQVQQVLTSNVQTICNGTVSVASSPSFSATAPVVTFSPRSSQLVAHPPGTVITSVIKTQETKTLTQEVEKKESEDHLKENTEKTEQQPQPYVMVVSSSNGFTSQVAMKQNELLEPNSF
# Chain of ELF4 (Q99607 whole entry): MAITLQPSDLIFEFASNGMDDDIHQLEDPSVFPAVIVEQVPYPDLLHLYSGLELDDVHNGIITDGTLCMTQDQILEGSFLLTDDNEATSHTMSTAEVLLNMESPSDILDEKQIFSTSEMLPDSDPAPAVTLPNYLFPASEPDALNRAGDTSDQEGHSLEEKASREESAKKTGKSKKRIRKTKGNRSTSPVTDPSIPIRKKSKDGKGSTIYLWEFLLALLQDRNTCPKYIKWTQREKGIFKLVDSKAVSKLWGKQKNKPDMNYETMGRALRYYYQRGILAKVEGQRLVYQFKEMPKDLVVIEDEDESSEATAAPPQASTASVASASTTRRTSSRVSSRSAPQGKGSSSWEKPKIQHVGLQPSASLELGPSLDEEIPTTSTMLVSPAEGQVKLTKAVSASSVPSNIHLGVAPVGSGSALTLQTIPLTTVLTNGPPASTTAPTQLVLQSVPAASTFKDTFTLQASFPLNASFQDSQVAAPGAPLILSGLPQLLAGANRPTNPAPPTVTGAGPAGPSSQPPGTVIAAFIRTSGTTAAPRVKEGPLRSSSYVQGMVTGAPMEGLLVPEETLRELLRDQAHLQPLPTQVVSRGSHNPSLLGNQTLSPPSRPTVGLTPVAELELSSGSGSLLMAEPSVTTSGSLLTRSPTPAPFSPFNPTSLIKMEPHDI
# Chain of SPIB (Q01892 whole entry): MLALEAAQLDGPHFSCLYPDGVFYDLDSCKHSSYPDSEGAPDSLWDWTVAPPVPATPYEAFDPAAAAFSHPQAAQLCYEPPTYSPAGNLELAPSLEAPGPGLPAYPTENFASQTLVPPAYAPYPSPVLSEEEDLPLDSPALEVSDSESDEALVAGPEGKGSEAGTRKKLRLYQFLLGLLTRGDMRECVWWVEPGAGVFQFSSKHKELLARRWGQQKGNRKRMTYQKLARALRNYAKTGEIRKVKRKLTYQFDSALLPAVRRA
sequence,measurement,setting,value
TATGCG,binding signal,[1],"1.5 fold enrichment (6-mer frequency, TF over GST control)"
same,binding signal,[2],"1.42 fold enrichment (6-mer frequency, TF over GST control)"
same,binding signal,[3],"1.35 fold enrichment (6-mer frequency, TF over GST control)"
same,binding signal,[4],"1.31 fold enrichment (6-mer frequency, TF over GST control)"
same,binding signal,[5],"1.31 fold enrichment (6-mer frequency, TF over GST control)"
same,binding signal,[6],"1.37 fold enrichment (6-mer frequency, TF over GST control)"
same,binding signal,[7],"1.32 fold enrichment (6-mer frequency, TF over GST control)"
same,binding signal,[8],"1.29 fold enrichment (6-mer frequency, TF over GST control)"
same,binding signal,[9],"1.39 fold enrichment (6-mer frequency, TF over GST control)"
same,binding signal,[10],"1.26 fold enrichment (6-mer frequency, TF over GST control)"
same,binding signal,[11],"1.29 fold enrichment (6-mer frequency, TF over GST control)"
same,binding signal,[12],"1.23 fold enrichment (6-mer frequency, TF over GST control)"
same,binding signal,[13],"1.63 fold enrichment (6-mer frequency, TF over GST control)"
same,binding signal,[14],"1.35 fold enrichment (6-mer frequency, TF over GST control)"
same,binding signal,[15],"1.44 fold enrichment (6-mer frequency, TF over GST control)"
same,binding signal,[16],"1.45 fold enrichment (6-mer frequency, TF over GST control)"
same,binding signal,[17],"1.19 fold enrichment (6-mer frequency, TF over GST control)"
same,binding signal,[18],"1.4 fold enrichment (6-mer frequency, TF over GST control)"
same,binding signal,[19],"1.35 fold enrichment (6-mer frequency, TF over GST control)"
